In ChEMBL document CHEMBL4513216, “Probing the Open Global Health Chemical Diversity Library for Multistage-Active Starting Points for Next-Generation Antimalarials” (ACS Infect Dis, 2020):
Among all 68,000 compounds or so, about 2,700 (4%) showed an effect of 50% or more. For the sample, strong results were picked, then their nearest neighbours and some compounds at random.

system: Plasmodium berghei; assay: Screen against P. berghei liver stage (PbLuc), transformed with Luciferase, at 2uM; format: functional, HepG2; conditions: tested at 2 uM

| Compound | INHIBITION [%] |
| --- | --- |
| CCC(=O)N1CCC(c2ncc3c(n2)CCNC3)CC1 | 95.75 |
| COc1cc(C(=O)NC(C)C)nc2c(C)cc(F)cc12 | 35.91 |
| CCC(C)N(CCOC)Cc1nc2c(cnn2C)c(=O)[nH]1 (stereo not drawn) | 29.19 |
| Cc1nn(C)c(Cl)c1C1CCCN1C(=O)c1cnc[nH]1 (stereo not drawn) | 8.37 |
| CCOCC(O)CN1CCN(C(=O)c2cc(F)cc(F)c2)CC1 (stereo not drawn) | -41.07 |
| Cc1cc(C)n(CC2CCCN2C(=O)c2cccc3c2OCCO3)n1 (stereo not drawn) | 50.75 |
| COc1ccc(C(=O)Nc2cc(CC(C)C)nn2C)cc1 | 19.35 |
| c1csc(-c2nc(CNCCn3cccn3)cs2)c1 | 4.18 |
| Cc1noc(C)c1S(=O)(=O)N1CCC(Oc2ccccn2)CC1 | -11.22 |
| Cc1cc(C)cc(OCCN2CCn3c(C)nnc3C2)c1 | 20.41 |
| CC1(C)CN(C(=O)c2ncc(F)cc2F)CCC1(O)CN1CCOCC1 (stereo not drawn) | 31.97 |
| Cc1noc(C)c1-c1cncc(CC2CCN(C(=O)c3cc[nH]n3)C2)n1 (stereo not drawn) | 61.16 |
| O=S(=O)(NCC1CCN(c2cnccn2)CC1)c1ccc(F)c(Cl)c1 | 20.8 |
| Cc1ccsc1C(O)CNC(=O)Cc1ccc(S(=O)(=O)C(C)C)cc1 (stereo not drawn) | 16.03 |
| CCCC(=O)N1CCC(c2ncc3c(n2)CCNC3)CC1 | 5.15 |
| O=S(=O)(c1ccccc1)N1CCC2(CCCN2Cc2ccc(Cl)cc2)C1 (stereo not drawn) | -28.17 |
| Cc1n[nH]c(C2CN(CC(=O)NCCc3ccsc3)CCO2)n1 (stereo not drawn) | 50.74 |
| Cc1cccc(-c2ccc(C(=O)NCC3CCOC3)c(=O)[nH]2)c1 (stereo not drawn) | 17.39 |
| CNc1ncc(CN2CCC(CCc3ccccc3)CC2)cn1 | 49.87 |
| Cc1ncsc1CCN(C)C(=O)c1ccc(CN2CCCCC2)cc1 | -20.75 |
| CC(NC(=O)Nc1ccc(-n2cncn2)cc1)C(=O)NC(C)(C)C (stereo not drawn) | 12.01 |
| CCOC(=O)[C@@H]1[C@@H](c2ccccc2)CN2CCN(C(C)=O)C[C@H]12 | 40.13 |
| Cc1nccn1C1CCCN(C(=O)c2ccc(N(C)C)nc2)C1 (stereo not drawn) | 55.7 |
| CSc1nccc(N2CCC(NCc3ccc4nsnc4c3)CC2)n1 | -60.25 |
| COc1ccc(NS(=O)(=O)C=c2[nH]c(=O)n3cccc3c2=O)cc1Cl | 1.52 |
| CCC(CC)C(=O)N1CCOC2(COCCN(CC(=O)NC)C2)C1 (stereo not drawn) | 48.52 |

| Compound | INHIBITION [%] |
| --- | --- |
| CCOCC(=O)N1CCC[C@]2(C[C@@H](OCc3ccncc3)CO2)C1 | 55.15 |
| COC1[C@@H]2CC[C@H]1CN(c1nc(C)nc3ccsc13)C2 (stereo partly drawn) | -67.34 |
| O=C(N1CCOCC1)N1CCc2ncc(CN3CCCCC3)n2CC1 | 56.25 |
| COc1ccc(C)c2c1N(C(=O)c1cnc3onc(C)c3c1)CCC2 | 47.2 |
| CCCc1nnc(NC(=O)N2CCCC(NC(C)=O)C2)s1 (stereo not drawn) | 52.08 |
| CC(C)c1nn(C)c(Cl)c1CNC1CCOc2ccccc21 (stereo not drawn) | -14.17 |
| O=C(CSc1nnc[nH]1)NCc1cccs1 | 59.03 |
| Cc1cc(N(C)C)nc(N2CCn3c(nnc3C(C)C)C2)n1 | -6.64 |
| Cc1ccc(SCCN(C)C(=O)c2cn(C3CCC(N)CC3)nn2)cc1 (stereo not drawn) | 40.47 |
| CN(CC(N)=O)Cc1ccc(F)cc1Cl | -6.61 |
| CCC1(c2ccc(NS(=O)(=O)c3cccs3)cc2)CCC(=O)NC1=O (stereo not drawn) | -13.33 |
| Cc1cc(F)ccc1NC(=O)Cn1cc(C(=O)O)ccc1=O | 55.39 |
| O=C(c1ccc(F)c(F)c1)N1CCC[C@]2(C[C@@H](OCC3CC3)CO2)C1 | 13.04 |
| COCCC1(CNC(=O)NCC2CCCN(C)C2)CCCC1 (stereo not drawn) | -24.61 |
| CCNC(=O)NC1CCN(c2ccc(S(=O)(=O)CC)cc2)CC1 | -6.38 |
| CCc1nccn1C1CCCN(C(=O)c2ccc3c(c2)nnn3C)C1 (stereo not drawn) | 58.05 |
| CCCS(=O)(=O)N[C@H]1CN(c2ncccc2C(N)=O)C[C@@H]1C(C)C | -50.23 |
| FC(F)(F)c1nc(NC2CCCC2)c2ccccc2n1 | 15.52 |
| Clc1cc(N2CCC(N3CCCC3)CC2)nc2[nH]ccc12 | 25.13 |
| Cc1cccc(CN2C[C@@H]3CN(C(=O)NC(C)C)C[C@@H]3C2=O)n1 | 35.34 |
| CC(C)N1CCC(CC(=O)NCc2cc(O)ncn2)CC1 | 12.17 |
| O=C1NCCCCC1NCc1csc(-c2ccc(F)cc2)n1 (stereo not drawn) | 13.91 |
| CN(CCCOc1ccc(F)cc1)Cc1nc2c(cnn2C)c(=O)[nH]1 | -45.72 |
| Cc1cc(-c2cccc(C(=O)O)c2)nc(C2CCN(C(C)C)CC2)n1 | 24.56 |
| CCc1c(C(=O)O)nnn1-c1ccc(C)cc1C | -54.75 |
| Cc1cc(C)n(C2CCCN(C(=O)c3cc(C(N)=O)cs3)C2)n1 (stereo not drawn) | 20.93 |

| Compound | INHIBITION [%] |
| --- | --- |
| CCOC1CCN(C(=O)c2c(Cl)c3ccccc3n2C)CC1 | 2.8 |
| COc1ccc(Cl)cc1NCC(=O)NCCNc1cnccn1 | 55.7 |
| O=C([C@@H]1C[C@@H]2CCN(C3CCOCC3)C[C@@H]2O1)N1CCCC1 | 65.26 |
| CC(=O)c1c(C)nn(S(=O)(=O)c2ccc(C)cc2)c1C | 39.45 |
| CC1N(C)C(=O)COC12CCN(C(=O)CCc1ccccc1)CC2 (stereo not drawn) | 65.38 |
| CCc1nc(CN2CCCC(NCc3cc(C)no3)C2)no1 (stereo not drawn) | -2.1 |
| CN(C)CCCN1CC2(CCN(C(=O)C3(C)CCCCO3)CC2)OC1=O (stereo not drawn) | -64.97 |
| CC(C)=CCN1C(=O)[C@@H]2CC[C@H]1CN(Cc1cccnc1N)C2 | 16.01 |
| Cc1noc(C)c1CNS(=O)(=O)N(C)Cc1ccccc1Br | -45.67 |
| CCc1cc(=O)n(CC(=O)NCC2CCCO2)c(-c2cccc(F)c2)n1 (stereo not drawn) | 23.65 |
| Cn1cc(CN2CC[C@@H]3O[C@H](C(=O)N4CCOCC4)C[C@@H]32)cn1 | 86.68 |
| Cc1ccc(C2COCCN2C(=O)c2cccc(N(C)C)c2)o1 (stereo not drawn) | 43.34 |
| O=C(NCCc1cccs1)[C@]12COC[C@H]1CN(C1CCOCC1)C2 | 17.24 |
| Cc1noc(C)c1CN1CCc2ncnc(-c3ccccc3)c2CC1 | -20.87 |
| O=C(c1ncccn1)N1C[C@@H]2CN(Cc3cccnc3)CCO[C@@H]2C1 | 22.62 |
| c1cncc(COCC2CN(Cc3cccnc3)Cc3ccnn3C2)c1 (stereo not drawn) | 56.78 |
| CN(CCc1ccncc1)C(=O)c1sccc1OC(F)F | -120.22 |
| CCOc1ccccc1CCNC(=O)NCC(O)c1ccsc1 (stereo not drawn) | 53.63 |
| COc1ccc(-c2noc([C@@H]3C[C@@H](O)CN3C3CCOCC3)n2)cc1 | 38.62 |
| Cc1cc(C(=O)N2CCC3(CCNCC3)CC2)c2cccc(C)c2n1 | -26.08 |
| CCOc1ccc(SCCNS(=O)(=O)CC)cc1 | 20.15 |
| CC(C(=O)NCCOc1cccc(Cl)c1)n1cncn1 (stereo not drawn) | 56.67 |
| CCOCc1cnc2n1CCN(C(=O)Cc1cccs1)C2C (stereo not drawn) | -24.63 |
| CN(C)S(=O)(=O)N1CCC2(CC1)CC(Oc1ccccn1)CO2 (stereo not drawn) | 56.78 |
| CCCc1cc(CNC2CCN(c3cc(C(C)C)nc(C)n3)CC2)on1 | -8.34 |
| O=C1NCC2(CCCN(C(=O)c3ccc4c(c3)OCCO4)CC2)O1 (stereo not drawn) | 24.36 |

| Compound | INHIBITION [%] |
| --- | --- |
| Cc1cc(C)n(C2CCCN(C(=O)Cc3cccc(F)c3)C2)n1 (stereo not drawn) | 14.06 |
| CN(C)Cc1cn(-c2ccccc2C(=O)NCCC2CCCN2C)cn1 (stereo not drawn) | 16.43 |
| Nc1ncc(C(=O)N2CCC3(CCCO3)CC2)c(-c2ccccc2)n1 | 14.83 |
| COC(=O)[C@@H]1CN(C(=O)Nc2ccccc2)CCN1C(C)=O | -21.22 |
| CCc1[nH]ncc1C(=O)N1CCCC(n2cccn2)C1 (stereo not drawn) | 2.7 |
| O=c1c(Cc2ccc(Cl)cc2Cl)c(O)ccn1CC1CC1 | 31.56 |
| Fc1cccnc1O[C@@H]1CN(Cc2ccccn2)[C@@H]2CCCO[C@@H]21 | 66.64 |
| O=C(c1cc(=O)[nH]c(=O)[nH]1)N1CCCCC1c1nc2cc(F)ccc2[nH]1 (stereo not drawn) | -18.49 |
| COCCC1COC2(CCN(C(=O)c3ccsc3)CC2)C1 (stereo not drawn) | 56.71 |
| CC(C)NC(=O)N1C[C@@H]2C[C@H](C(=O)N3CCCC3)[C@H](C1)O2 | -17.24 |
| c1cnc(-c2nn3c(CN4CCCCC4)nnc3s2)cn1 | 7.91 |
| COCCNc1ccccc1CNC(=O)C1CCCOC1 (stereo not drawn) | -4.26 |
| COCc1cn(C2CCN(C(=O)Cc3ccsc3)CC2)nn1 | 53.98 |
| c1ccc(COCC2CN(Cc3ccsc3)Cc3nccn3C2)nc1 (stereo not drawn) | 59.88 |
| Cn1cc(CNC(=O)c2cc3c(s2)CCCCC3)cn1 | 36.66 |
| O=C(c1ccsc1)N1CCN2C[C@H](OCc3cccnc3)C[C@H]2C1 | 16.22 |
| C[C@@H]1CN(Cc2ccc(-c3ccncc3)cc2F)CC(C(N)=O)O1 (stereo partly drawn) | -11.35 |
| Cc1nn(C)c(N(C)C)c1CNCc1cccc(CN(C)C(C)C)c1 | 44.39 |
| COc1ccc(CNC(C)c2ccc3[nH]c(=O)[nH]c3c2)cc1 (stereo not drawn) | 3.9 |
| CCOCC(O)CN1CCN(C(=O)Cc2ccc3c(c2)CCC3)CC1 (stereo not drawn) | 24.88 |
| CCC1=N[C@@]2(CC[C@@H]3CN(S(=O)(=O)CC(C)C)C[C@@H]32)C(=O)N1CC | 47.53 |
| O=c1ccc(-n2ccnc2)nn1CCNS(=O)(=O)c1ccc(Cl)s1 | -54.51 |
| CCn1c(C2CCCN(Cc3ccnc4ccccc34)C2)nn(C)c1=O (stereo not drawn) | 17.48 |
| O=C1[C@@H]2CCN(Cc3ccncc3)C[C@@H]2OCCN1c1ccccc1 | 2.71 |
| CCn1nc(C)c(CNC(=O)c2nnc3ccc(Cl)cc3n2)c1C | 26.56 |
